# Publication PMC7862700, “An all-to-all approach to the identification of sequence-specific readers for epigenetic DNA modifications on cytosine”
# What was measured:
# Assay in all cases: DAPPL (digital affinity profiling via proximity ligation, sequencing); 10 mM Tris-HCl pH 7.5, 50 mM NaCl, 1 mM DTT, 4% glycerol, room temperature, 30 min; GST-TFs on glutathione beads, 16-mer random dsDNA library, 0.1% formaldehyde crosslink after washing; high values mean tight binding
# FEV = molecular target: T1, FEV (Homo sapiens, UniProt Q99581 1-238); details: protein: recombinant; tags: N-terminal GST; dsDNA, one strand shown
# T1 sequence: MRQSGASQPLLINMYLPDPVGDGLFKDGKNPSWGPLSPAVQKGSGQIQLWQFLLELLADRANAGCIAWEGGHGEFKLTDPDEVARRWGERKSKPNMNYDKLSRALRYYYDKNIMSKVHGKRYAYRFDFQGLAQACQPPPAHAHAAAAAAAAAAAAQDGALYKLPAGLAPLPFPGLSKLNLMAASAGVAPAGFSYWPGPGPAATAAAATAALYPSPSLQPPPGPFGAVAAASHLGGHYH
# How it was run: (§1)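 In yeast, human transcription factors were expressed with a GST fusion, then pulled down on glutathione beads and given DNA barcodes. Pooled with a tag-only sample, they were exposed to 200 nmole of a 16-mer random double-stranded DNA library (Tris/NaCl/DTT/glycerol buffer, room temperature, 30 min), washed, crosslinked with 0.1% formaldehyde, proximity-ligated using BsaI/T4 ligase for 1 h at 37 °C, PCR-amplified and read on an Illumina NextSeq500. Each hexamer's frequency of reads for a factor, divided by the matching frequency for the tag-only sample, gives the binding signal.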
# ETV5 = ETV5 (Homo sapiens, UniProt P41161 1-510); details: protein: recombinant; tags: N-terminal GST; dsDNA, one strand shown
# ETV5, sequence (P41161 whole entry): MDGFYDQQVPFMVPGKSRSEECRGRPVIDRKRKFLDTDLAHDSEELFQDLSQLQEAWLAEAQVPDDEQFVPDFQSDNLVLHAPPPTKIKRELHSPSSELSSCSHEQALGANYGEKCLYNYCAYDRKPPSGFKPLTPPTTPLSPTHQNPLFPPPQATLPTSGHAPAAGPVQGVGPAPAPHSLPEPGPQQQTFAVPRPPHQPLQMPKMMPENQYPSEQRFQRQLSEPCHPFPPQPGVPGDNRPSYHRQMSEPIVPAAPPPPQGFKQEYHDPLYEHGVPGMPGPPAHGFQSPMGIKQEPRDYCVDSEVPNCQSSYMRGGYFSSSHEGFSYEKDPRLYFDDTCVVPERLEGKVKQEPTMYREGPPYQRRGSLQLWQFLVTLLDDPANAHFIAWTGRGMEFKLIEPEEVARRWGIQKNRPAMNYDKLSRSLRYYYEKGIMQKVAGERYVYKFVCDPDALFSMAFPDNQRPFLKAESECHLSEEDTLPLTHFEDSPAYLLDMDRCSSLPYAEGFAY
# How it was run: as §1
# HSF1 = HSF1 (Homo sapiens, UniProt Q00613 1-529); details: protein: recombinant; tags: N-terminal GST; chain copies: 3; dsDNA, one strand shown
# HSF1, sequence (Q00613 whole entry): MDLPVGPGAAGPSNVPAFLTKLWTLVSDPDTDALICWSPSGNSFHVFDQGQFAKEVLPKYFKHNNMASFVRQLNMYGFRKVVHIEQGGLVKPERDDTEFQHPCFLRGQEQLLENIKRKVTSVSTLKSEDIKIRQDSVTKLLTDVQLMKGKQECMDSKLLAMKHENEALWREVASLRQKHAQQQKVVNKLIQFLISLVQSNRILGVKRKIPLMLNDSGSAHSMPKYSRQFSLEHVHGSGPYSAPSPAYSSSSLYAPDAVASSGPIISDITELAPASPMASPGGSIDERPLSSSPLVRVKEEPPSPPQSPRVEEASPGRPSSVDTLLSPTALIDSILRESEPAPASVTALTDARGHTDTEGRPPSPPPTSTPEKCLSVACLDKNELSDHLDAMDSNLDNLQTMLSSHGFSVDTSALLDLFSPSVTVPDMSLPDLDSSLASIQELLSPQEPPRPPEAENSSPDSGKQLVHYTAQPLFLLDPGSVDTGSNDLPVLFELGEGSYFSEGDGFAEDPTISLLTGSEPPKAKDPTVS
# How it was run: as §1
# SPIC = molecular target: T2, SPIC (Homo sapiens, UniProt Q8N5J4 1-248); details: protein: recombinant; tags: N-terminal GST; dsDNA, one strand shown
# T2 sequence: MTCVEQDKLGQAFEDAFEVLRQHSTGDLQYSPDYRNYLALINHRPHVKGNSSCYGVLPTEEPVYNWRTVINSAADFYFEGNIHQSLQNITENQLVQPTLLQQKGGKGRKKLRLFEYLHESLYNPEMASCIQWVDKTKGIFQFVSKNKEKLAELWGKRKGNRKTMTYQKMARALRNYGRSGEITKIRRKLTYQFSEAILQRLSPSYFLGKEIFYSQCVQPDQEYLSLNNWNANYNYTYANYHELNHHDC
# How it was run: as §1
# ELF4 = ELF4 (Homo sapiens, UniProt Q99607 1-663); details: protein: recombinant; tags: N-terminal GST; dsDNA, one strand shown
# ELF4, sequence (Q99607 whole entry): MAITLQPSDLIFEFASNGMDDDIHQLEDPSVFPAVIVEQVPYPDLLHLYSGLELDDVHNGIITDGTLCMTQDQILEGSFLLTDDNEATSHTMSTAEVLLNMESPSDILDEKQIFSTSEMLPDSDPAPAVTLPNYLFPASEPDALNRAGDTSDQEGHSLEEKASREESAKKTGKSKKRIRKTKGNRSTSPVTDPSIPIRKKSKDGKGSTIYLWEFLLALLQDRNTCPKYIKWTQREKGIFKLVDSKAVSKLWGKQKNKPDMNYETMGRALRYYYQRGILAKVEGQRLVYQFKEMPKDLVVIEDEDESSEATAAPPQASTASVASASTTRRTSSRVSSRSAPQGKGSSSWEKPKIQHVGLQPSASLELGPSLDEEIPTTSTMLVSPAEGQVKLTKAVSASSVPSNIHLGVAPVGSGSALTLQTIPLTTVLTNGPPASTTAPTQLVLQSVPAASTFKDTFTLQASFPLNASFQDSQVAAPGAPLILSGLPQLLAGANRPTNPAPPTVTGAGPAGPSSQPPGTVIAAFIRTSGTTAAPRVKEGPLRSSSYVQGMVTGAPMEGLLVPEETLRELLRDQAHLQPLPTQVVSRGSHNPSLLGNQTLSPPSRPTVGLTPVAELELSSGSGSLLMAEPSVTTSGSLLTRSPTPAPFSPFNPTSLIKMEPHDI
# How it was run: as §1
# ELK4 = molecular target: T3, ELK4 (Homo sapiens, UniProt P28324-2 1-405); details: protein: recombinant; tags: N-terminal GST; dsDNA, one strand shown
# T3 sequence: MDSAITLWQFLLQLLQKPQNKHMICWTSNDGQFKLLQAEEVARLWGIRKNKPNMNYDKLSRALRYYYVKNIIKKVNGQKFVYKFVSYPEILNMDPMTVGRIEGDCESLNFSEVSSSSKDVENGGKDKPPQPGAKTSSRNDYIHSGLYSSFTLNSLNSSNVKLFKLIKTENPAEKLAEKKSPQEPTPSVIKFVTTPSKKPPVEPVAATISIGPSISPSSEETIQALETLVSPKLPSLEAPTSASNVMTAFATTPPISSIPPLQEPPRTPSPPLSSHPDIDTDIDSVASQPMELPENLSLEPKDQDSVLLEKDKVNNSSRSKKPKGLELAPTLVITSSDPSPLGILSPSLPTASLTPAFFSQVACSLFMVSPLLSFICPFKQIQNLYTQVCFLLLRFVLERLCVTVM
# How it was run: as §1
# ETV2 = molecular target: T4, ETV2 (Homo sapiens, UniProt O00321 1-342); details: protein: recombinant; tags: N-terminal GST; dsDNA, one strand shown
# T4 sequence: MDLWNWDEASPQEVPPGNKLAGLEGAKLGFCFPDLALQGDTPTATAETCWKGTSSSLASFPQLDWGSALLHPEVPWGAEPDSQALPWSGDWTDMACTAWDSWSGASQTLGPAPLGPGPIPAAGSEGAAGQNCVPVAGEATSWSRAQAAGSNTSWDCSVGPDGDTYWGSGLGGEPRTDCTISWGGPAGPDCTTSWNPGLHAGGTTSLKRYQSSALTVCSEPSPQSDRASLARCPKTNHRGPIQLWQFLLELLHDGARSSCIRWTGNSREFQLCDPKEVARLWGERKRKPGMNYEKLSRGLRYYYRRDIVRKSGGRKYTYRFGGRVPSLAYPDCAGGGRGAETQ
# How it was run: as §1
# ELF3 = molecular target: T5, ELF3 (Homo sapiens, UniProt P78545 1-371); details: protein: recombinant; tags: N-terminal GST; dsDNA, one strand shown
# T5 sequence: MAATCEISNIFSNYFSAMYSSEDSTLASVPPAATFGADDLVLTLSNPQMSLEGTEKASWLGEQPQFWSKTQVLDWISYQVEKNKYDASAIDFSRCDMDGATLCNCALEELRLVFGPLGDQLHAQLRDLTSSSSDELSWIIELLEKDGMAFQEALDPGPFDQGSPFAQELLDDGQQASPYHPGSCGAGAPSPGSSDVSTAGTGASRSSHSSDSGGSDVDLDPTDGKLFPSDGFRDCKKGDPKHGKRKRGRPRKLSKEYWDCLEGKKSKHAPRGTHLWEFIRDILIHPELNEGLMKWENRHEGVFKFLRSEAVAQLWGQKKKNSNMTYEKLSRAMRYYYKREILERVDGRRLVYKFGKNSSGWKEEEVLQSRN
# How it was run: as §1
# CRX = CRX (Homo sapiens, UniProt O43186 1-299); details: protein: recombinant; tags: N-terminal GST; dsDNA, one strand shown
# CRX, sequence (O43186 whole entry): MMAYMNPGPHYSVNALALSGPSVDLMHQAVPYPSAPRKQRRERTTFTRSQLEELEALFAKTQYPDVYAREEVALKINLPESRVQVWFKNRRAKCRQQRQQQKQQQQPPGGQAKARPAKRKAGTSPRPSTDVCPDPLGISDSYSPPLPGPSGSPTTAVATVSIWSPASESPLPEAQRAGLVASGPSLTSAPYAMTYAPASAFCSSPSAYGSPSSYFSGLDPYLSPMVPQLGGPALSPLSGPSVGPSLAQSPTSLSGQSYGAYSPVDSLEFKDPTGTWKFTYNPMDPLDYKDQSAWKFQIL
# How it was run: as §1
# ETV1 = ETV1 (Homo sapiens, UniProt P50549 1-477); details: protein: recombinant; tags: N-terminal GST; dsDNA, one strand shown
# ETV1, sequence (P50549 whole entry): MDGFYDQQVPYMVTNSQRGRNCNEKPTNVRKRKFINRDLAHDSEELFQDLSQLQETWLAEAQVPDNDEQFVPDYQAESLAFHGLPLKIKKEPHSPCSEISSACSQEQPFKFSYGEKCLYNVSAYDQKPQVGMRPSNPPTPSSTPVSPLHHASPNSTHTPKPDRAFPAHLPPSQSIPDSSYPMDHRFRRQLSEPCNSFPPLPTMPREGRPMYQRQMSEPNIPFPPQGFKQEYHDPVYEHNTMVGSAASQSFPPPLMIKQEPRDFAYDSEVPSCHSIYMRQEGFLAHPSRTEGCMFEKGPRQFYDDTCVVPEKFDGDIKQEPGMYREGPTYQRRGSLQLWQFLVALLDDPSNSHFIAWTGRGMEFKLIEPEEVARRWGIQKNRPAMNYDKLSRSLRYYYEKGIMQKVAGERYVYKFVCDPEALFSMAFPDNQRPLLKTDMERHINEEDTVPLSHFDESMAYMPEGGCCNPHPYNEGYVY
# How it was run: as §1
# ERF = molecular target: T6, ERF (Homo sapiens, UniProt P50548 1-548); details: protein: recombinant; tags: N-terminal GST; dsDNA, one strand shown
# T6 sequence: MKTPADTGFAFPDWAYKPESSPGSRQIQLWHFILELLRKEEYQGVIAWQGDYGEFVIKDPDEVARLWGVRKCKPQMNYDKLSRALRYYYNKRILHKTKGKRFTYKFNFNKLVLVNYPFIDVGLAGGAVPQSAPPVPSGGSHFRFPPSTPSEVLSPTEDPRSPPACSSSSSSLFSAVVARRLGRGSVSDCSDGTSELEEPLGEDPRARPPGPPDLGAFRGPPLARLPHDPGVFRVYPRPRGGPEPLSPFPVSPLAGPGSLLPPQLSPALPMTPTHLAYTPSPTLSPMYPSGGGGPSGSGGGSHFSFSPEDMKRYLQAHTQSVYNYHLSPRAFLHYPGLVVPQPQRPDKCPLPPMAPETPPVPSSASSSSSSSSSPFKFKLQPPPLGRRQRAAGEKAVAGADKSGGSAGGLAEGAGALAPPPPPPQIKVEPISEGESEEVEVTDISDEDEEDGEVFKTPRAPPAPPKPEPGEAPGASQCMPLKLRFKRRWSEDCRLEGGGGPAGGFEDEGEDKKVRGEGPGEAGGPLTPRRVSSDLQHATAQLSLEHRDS
# How it was run: as §1
# ETV3L = molecular target: T7, ETV3L (Homo sapiens, UniProt Q6ZN32 1-361); details: protein: recombinant; tags: N-terminal GST; dsDNA, one strand shown
# T7 sequence: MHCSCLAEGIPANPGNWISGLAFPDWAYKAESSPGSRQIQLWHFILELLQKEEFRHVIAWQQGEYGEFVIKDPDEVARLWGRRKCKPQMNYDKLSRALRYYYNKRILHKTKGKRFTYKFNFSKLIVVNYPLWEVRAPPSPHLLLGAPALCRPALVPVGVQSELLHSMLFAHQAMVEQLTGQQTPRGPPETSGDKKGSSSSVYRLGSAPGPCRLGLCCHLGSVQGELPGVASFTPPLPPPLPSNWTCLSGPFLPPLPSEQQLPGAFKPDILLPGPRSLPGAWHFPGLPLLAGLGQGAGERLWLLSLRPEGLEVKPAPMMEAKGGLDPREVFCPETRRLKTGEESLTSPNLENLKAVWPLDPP
# How it was run: as §1
# ETS2 = molecular target: T8, ETS2 (Homo sapiens, UniProt P15036 1-469); details: protein: recombinant; tags: N-terminal GST; dsDNA, one strand shown
# T8 sequence: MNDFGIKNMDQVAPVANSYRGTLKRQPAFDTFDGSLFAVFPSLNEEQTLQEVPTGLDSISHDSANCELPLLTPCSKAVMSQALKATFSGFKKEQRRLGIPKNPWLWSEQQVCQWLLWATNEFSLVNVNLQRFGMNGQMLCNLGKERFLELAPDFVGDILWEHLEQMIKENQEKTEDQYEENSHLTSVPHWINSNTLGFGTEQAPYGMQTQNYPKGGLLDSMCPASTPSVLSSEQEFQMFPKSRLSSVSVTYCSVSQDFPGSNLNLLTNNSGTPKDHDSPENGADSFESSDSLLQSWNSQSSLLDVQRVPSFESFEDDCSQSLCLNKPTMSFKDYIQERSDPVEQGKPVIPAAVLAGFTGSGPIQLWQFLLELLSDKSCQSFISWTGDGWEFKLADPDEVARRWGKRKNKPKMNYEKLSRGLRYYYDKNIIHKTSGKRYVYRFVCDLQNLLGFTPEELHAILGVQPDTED
# How it was run: as §1
# SPDEF = molecular target: T9, SPDEF (Homo sapiens, UniProt O95238 1-335); details: protein: recombinant; tags: N-terminal GST; dsDNA, one strand shown
# T9 sequence: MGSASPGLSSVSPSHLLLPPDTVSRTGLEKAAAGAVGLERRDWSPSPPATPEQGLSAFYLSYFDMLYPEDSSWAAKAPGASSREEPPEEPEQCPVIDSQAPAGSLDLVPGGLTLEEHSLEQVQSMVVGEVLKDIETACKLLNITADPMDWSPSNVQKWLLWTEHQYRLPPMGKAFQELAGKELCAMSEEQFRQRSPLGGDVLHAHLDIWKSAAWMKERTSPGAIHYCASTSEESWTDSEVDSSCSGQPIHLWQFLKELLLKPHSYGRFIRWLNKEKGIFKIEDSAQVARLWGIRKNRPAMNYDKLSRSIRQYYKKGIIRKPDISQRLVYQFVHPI
# How it was run: as §1
# ETV7 = molecular target: T10, ETV7 (Homo sapiens, UniProt Q9Y603 1-341); details: protein: recombinant; tags: N-terminal GST; dsDNA, one strand shown
# T10 sequence: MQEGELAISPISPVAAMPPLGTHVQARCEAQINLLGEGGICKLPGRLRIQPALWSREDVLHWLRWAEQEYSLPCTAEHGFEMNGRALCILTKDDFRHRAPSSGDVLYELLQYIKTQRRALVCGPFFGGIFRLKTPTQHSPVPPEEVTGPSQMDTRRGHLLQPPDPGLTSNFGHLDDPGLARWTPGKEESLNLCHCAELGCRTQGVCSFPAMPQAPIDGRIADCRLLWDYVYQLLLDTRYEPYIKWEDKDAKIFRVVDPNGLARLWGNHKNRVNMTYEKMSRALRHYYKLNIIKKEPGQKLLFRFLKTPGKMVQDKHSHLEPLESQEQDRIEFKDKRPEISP
# How it was run: as §1
# ELF5 = molecular target: T11, ELF5 (Homo sapiens, UniProt Q9UKW6-2 1-255); details: protein: recombinant; tags: N-terminal GST; dsDNA, one strand shown
# T11 sequence: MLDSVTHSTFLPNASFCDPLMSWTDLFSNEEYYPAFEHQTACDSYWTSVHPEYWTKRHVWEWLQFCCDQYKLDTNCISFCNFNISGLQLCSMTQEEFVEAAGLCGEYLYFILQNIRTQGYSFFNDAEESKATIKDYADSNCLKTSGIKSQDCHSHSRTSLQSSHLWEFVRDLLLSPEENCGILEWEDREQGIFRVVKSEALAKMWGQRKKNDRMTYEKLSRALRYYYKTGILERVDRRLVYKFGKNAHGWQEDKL
# How it was run: as §1
# ETV3 = molecular target: T12, ETV3 (Homo sapiens, UniProt P41162-2 1-143); details: protein: recombinant; tags: N-terminal GST; dsDNA, one strand shown
# T12 sequence: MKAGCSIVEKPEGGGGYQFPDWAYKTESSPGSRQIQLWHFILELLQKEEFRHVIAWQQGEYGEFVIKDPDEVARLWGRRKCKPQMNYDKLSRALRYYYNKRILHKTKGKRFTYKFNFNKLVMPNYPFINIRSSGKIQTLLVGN
# How it was run: as §1
# ETV6 = ETV6 (Homo sapiens, UniProt P41212 1-452); details: protein: recombinant; tags: N-terminal GST; dsDNA, one strand shown
# ETV6, sequence (P41212 whole entry): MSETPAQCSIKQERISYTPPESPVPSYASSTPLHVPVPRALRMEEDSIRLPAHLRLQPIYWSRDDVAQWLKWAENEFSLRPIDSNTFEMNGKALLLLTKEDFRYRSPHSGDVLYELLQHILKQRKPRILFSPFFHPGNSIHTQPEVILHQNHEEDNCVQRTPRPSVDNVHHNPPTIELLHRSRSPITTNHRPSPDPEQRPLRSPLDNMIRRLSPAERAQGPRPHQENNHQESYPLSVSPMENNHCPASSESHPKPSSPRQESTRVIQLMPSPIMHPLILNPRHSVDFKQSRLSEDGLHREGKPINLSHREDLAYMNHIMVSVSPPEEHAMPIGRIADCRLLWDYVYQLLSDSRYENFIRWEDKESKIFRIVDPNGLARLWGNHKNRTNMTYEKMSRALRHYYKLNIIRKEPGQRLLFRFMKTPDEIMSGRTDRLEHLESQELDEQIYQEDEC
# How it was run: as §1
sequence,measurement,setting,value
ATATTG,binding signal,FEV,"1.33 fold enrichment (6-mer frequency, TF over GST control)"
same,binding signal,ETV5,"1.37 fold enrichment (6-mer frequency, TF over GST control)"
same,binding signal,HSF1,"1.19 fold enrichment (6-mer frequency, TF over GST control)"
same,binding signal,SPIC,"1.41 fold enrichment (6-mer frequency, TF over GST control)"
same,binding signal,ELF4,"1.37 fold enrichment (6-mer frequency, TF over GST control)"
same,binding signal,ELK4,"1.24 fold enrichment (6-mer frequency, TF over GST control)"
same,binding signal,ETV2,"1.48 fold enrichment (6-mer frequency, TF over GST control)"
same,binding signal,ELF3,"1.25 fold enrichment (6-mer frequency, TF over GST control)"
same,binding signal,CRX,"1.28 fold enrichment (6-mer frequency, TF over GST control)"
same,binding signal,ETV1,"1.32 fold enrichment (6-mer frequency, TF over GST control)"
same,binding signal,ERF,"1.31 fold enrichment (6-mer frequency, TF over GST control)"
same,binding signal,ETV3L,"1.41 fold enrichment (6-mer frequency, TF over GST control)"
same,binding signal,ETS2,"1.36 fold enrichment (6-mer frequency, TF over GST control)"
same,binding signal,SPDEF,"1.43 fold enrichment (6-mer frequency, TF over GST control)"
same,binding signal,ETV7,"1.33 fold enrichment (6-mer frequency, TF over GST control)"
same,binding signal,ELF5,"1.34 fold enrichment (6-mer frequency, TF over GST control)"
same,binding signal,ETV3,"1.35 fold enrichment (6-mer frequency, TF over GST control)"
same,binding signal,ETV6,"1.42 fold enrichment (6-mer frequency, TF over GST control)"
